The list is not random: actives were taken first. Their share in the collection is about 4.6%.
VACV Venus inh – vaccinia inhibition (Venus reporter). Vaccinia virus Venus reporter expression, fluorescence. Potency, µM (highest dose often 36.5 µM), without a hit: at the top dose activity change, negative = inhibition, actives largely listed as inhibitors. 330,000 compounds, 0.46% hits. AID 720580; calls by dose curve; tested in A549 cells; also: nearly all actives have a fitted effect of over 30% in size
Marburg entry inh – blocks Marburg virus binding to or entry into cells; Marburg virus pseudotyped entry inhibition, cell reporter; Potency, µM (highest dose often 37.8 µM), for inactives: top-dose activity change, negative = inhibition, most hits filed as inhibitors; 300,000 compounds, 1.8% hits; AID 540276; calls by dose curve; tested in HEK293 cells
HCV inhibitor – HCV inhibition; Potency, µM (top dose mostly 41.8 µM), for inactives: at the highest dose activity change, negative = inhibition, hits mostly inhibitors; Huh7.5.1 HCVcc-Cre infection, luciferase reporter, 44 h; 340,000 compounds, 3.4% hits; active = well fitted inhibition curve with a large enough effect; inconclusive = small, poorly fitted or top-dose-only effect, or another doubt; inactive = no such curve, though single readings can be large or run the other way
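HCVcc-Cre virus at an moi near 0.5 was added right after compound to cells cultured 4 h from seeding (1,000 cells/well). Luciferase activity was determined 44 h later, 15 min after substrate addition at RT.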
VACV mCherry inh – vaccinia inhibition (mCherry reporter); Vaccinia virus mCherry reporter infection, fluorescence; AID 720579; Potency, µM (doses to about 36.5 µM), for inactives: at the top dose activity change, negative = inhibition, actives largely listed as inhibitors; 310,000 compounds, 0.63% hits; calls by dose curve; tested in A549 cells; also: nearly all actives have a fitted effect of over 35% in size
LASV entry inh – inhibitors of Lassa virus binding or cell entry | Lassa virus pseudotype entry inhibition, cell reporter | Potency, µM (series often up to 37.9 µM), for inactives: at the top dose activity change, negative = inhibition, usual class: inhibitors | 300,000 compounds, 1.2% hits; calls by dose curve; tested in HEK293 cells; also: nearly all actives have a fitted effect of over 50% in size
* marks the source's active call; other numbers are inactive results; i = inactive; ? = inconclusive; nt = not tested or not shown; [ ] = remark or other dose. % is scaled to controls: 0 for no effect and ±100 for the full control effect; potency is read from the fitted curve at half-maximal effect.

SMILES	VACV Venus inh	Marburg entry inh	HCV inhibitor	VACV mCherry inh	LASV entry inh
CCN(CC)c1nc(-c2ccccn2)nc(-c2ccccc2)c1C#N	?	6.31µM*	6.31µM*	?	?
O=C1c2ccccc2NC(c2ccc3c(c2)OCO3)N1Cc1ccco1 (configuration not stated)	-12.3%	nt	nt	-4.6%	nt
Cc1ccc2c(CN3CCCCC3)cc(=O)oc2c1C	nt	nt	-6.9%	nt	nt
CCN(CC)c1ccc(N=Cc2c(O)n(CCc3ccc(OC)c(OC)c3)c(=O)[nH]c2=O)cc1	-7.4%	2.82µM*	15.6%	-14.3%	?
CCCCCn1c(=O)[nH]c2cc(C(=O)NC3CCN(Cc4ccccc4)CC3)ccc2c1=O	-16.0%	-1.2%[46.1 µM]	12.5%	-11.8%	-6.2%
Fc1ccc(N2CCN(Cc3ccc4c(c3)CN(Cc3cccn3-c3cccnc3)CCO4)CC2)cc1	-3.6%	nt	nt	-5.3%	nt
Cc1c(C(=O)N(Cc2ccccc2F)C2CCS(=O)(=O)C2)oc2ccccc12 (configuration not stated)	-17.8%	?	nt	-13.2%	-17.0%[46.1 µM]
CCc1ccc(-c2nc(CSCC(=O)NC3CC3)c(C)o2)cc1	-18.9%	5.01µM*	?	i	?
CCN(CC)c1ccc(/C=C/c2ccncc2)cc1	i	nt	nt	5.9%	nt
CCc1nc(N)nc(N)c1-c1ccc(NCCN)c([N+](=O)[O-])c1	4.47µM*	nt	nt	?	nt
Cc1ccc(O)c(C(=O)c2cc(C(=O)NCCC(C)C)c(=O)n(CCC(C)C)c2)c1	-10.7%	?	10µM*	i	-0.2%[46.1 µM]
COC(=O)c1ccc(-c2cccc3c2OC(CNC(=O)/C=C/c2ccc(OC)c(OC)c2)C3)nc1 (configuration not stated)	-25.5%	nt	nt	-26.3%	nt
Cc1ccc(C(=O)Nc2ncc(Cc3ccc(SC(F)F)cc3)s2)cc1	?	-25.0%	10µM*	-24.7%	?
O=C(Nc1ccc(Cl)cc1)N1CCC(c2nc(-c3ccccc3Cl)no2)CC1	?	?	7.08µM*	-24.2%	-43.7%
Brc1ccc(C2C=Cc3ccccc32)cc1 (configuration not stated)	11.8%	nt	nt	35.4%	nt
N#Cc1ccc(CSc2nc3c(c(=O)[nH]2)CCC3)cc1	3.9%	11.1%[46.1 µM]	nt	-3.0%	0.3%[46.1 µM]
COc1ccc(C=CN(CCc2ccc(OC)c(OC)c2)C(=O)c2ccccn2)cc1	nt	-10.7%[14.2 µM]	nt	nt	nt
N=c1c2c(-c3ccccc3)c(-c3ccccc3)n(Cc3ccco3)c2ncn1CCCO	-7.8%	5.62µM*	-89.6%	-7.3%	?
O=C(c1ccc(F)c(F)c1)N1CCOc2ccc(CN3CCN(Cc4ccccn4)CC3)cc2C1	-12.2%	nt	nt	-4.1%	nt
O=C(CSc1nc(-c2cccc(F)c2)[nH]c1-c1ccccc1)Nc1ccc2c(c1)OCCO2	?	?	nt	?	10µM*
N=c1c2c(-c3ccccc3)c(-c3ccccc3)n(Cc3ccco3)c2ncn1CCN1CCOCC1	nt	10.3µM*	?	nt	?
CCc1cc(C(=O)N(C)CC(=O)Nc2c(Cl)cccc2Cl)sc1C	-10.5%	?	-27.4%	i	8.91µM*
O=[N+]([O-])/C(C(=C(Cl)Cl)N1CCN(Cc2ccccc2)CC1)=C1\NCCN1Cc1ccc(Cl)nc1	?	?	-3.1%	10µM*	-11.3%
CC(C)[n+]1ccn(C2=C([O-])c3ccccc3C(=O)/C2=N\S(=O)(=O)c2ccccc2)c1	?	?	?	?	1.8%
Cc1nc(N2CCc3ccccc3C2)[nH]c(=O)c1Cc1ccccc1	-3.6%	19.3%[46.1 µM]	-1.2%	-1.3%	8.8%[46.1 µM]
SMILES	VACV Venus inh	Marburg entry inh	HCV inhibitor	VACV mCherry inh	LASV entry inh
O=C(c1ccc(S(=O)(=O)N2CCCCCC2)cc1)N1CCC(CN2C(=O)c3cccc4cccc(c34)C2=O)CC1	?	?	10µM*	nt	?
Cc1cc(S(=O)(=O)NC(C)C)ccc1OCC(=O)N1CCN(Cc2ccc3c(c2)OCO3)CC1	?	?	?	-15.4%	8.2µM*
Cc1nnc(SCC(=O)c2cc(C)n(-c3c(C)n(C)n(-c4ccccc4)c3=O)c2C)s1	-3.9%	-13.6%	-2.0%	-7.9%	4.4%
COc1ccc(N2CCN(S(=O)(=O)c3cc(C)ccc3OC)CC2)cc1	-3.8%	4.7%[46.1 µM]	2.82µM*	?	?
CCNc1nc(NC(C)C)nc(N(C#N)CCOc2ccccc2)n1	-21.6%	-18.9%[46.1 µM]	22.4µM*	i	0.8%
COc1cc([N+](=O)[O-])c2ncccc2c1[N+](=O)[O-]	13.1%	nt	nt	-3.4%	nt
COc1ccccc1Nc1nc2ccc(C)cc2n2cnnc12	nt	nt	6.31µM*	nt	nt
CC(C)NS(=O)(=O)c1ccc(OCC(=O)N2CCCC2)c(Cl)c1	-10.2%	2.9%	-10.0%	-4.1%	7.1%
CCCc1c(NC(=O)Nc2ccc(Cl)cc2Cl)cnn1-c1ccccc1	-8.1%	0.891µM*	?	?	?
CC(=O)COc1ccc2oc(=O)cc(-c3cc4ccccc4o3)c2c1	nt	nt	14.1µM*	nt	nt
CN(C)S(=O)(=O)N1CCC(Oc2cccc(C(=O)NC3CCCCC3)c2)CC1	-18.5%	-9.5%[46.1 µM]	5.62µM*	i	?
Cc1ccc2c(c1)N(C(=O)CCC(=O)N1CCN(c3ccccn3)CC1)CCO2	5.3%	nt	-19.6%	20.9%	nt
Cc1ccc(-c2cc(C(=O)N/N=C/c3c(C)nn(-c4ccccc4)c3C)[nH]n2)cc1	nt	-1.7%	?	nt	nt
Cc1[nH]c2ccccc2c1/C=N/NC(=O)c1cc(-c2cccs2)[nH]n1	nt	-35.9%	11.2µM*	nt	-20.7%
CCn1c(=O)c([N+](=O)[O-])c(N2CCN(Cc3ccc4c(c3)OCO4)CC2)c2ccccc21	?	?	11.2µM*	-23.7%	?
Cn1c(SCc2ccccc2)nnc1C1CCCN(Cc2cccc3ncccc23)C1 (configuration not stated)	-6.6%	nt	nt	-8.7%	nt
CC1=C2[C@H](O)[C@H]([C@@H](C)C(=O)NCCC(C)C)CC[C@@]2(C)C=CC1=O	nt	23.2%[14.2 µM]	nt	nt	nt
COCc1cc(C)nc(SCC(=O)Nc2ccc3c(c2)OCO3)c1C#N	-25.1%	-7.5%	11.2µM*	-3.6%	11.0%
COc1ccc(N2CCN(CC(=O)c3ccccc3)CC2)cc1	-7.0%	13.6%[46.1 µM]	5.4%	-9.8%	-13.7%[46.1 µM]
O=C(NC1CCN(Cc2ccccc2)CC1)c1ccc2c(c1)[nH]c(=O)n2Cc1ccc(F)cc1	?	2.82µM*	2.51µM*	?	?
Cc1ccc2nc(Nc3ccc(C)c(C)c3)c3nncn3c2c1	nt	-7.7%	22.4µM*	nt	nt
COc1ccc2c(=O)c(C(=O)NCCc3ccccc3)c[nH]c2c1	nt	nt	-3.6%	nt	nt
CCOc1ccc(NC(=O)CCN2C(=S)NC(C)(C)CC2C)cc1 (configuration not stated)	5.2%	0.8%	0.1%	-13.9%	-12.4%
COc1ccc(CN2C(=O)C(CC(C)C)Nc3ncnc(N4CCN(c5ccccc5)CC4)c32)cc1 (configuration not stated)	?	nt	?	-28.7%	nt
C/C(=N\Nc1nc2ccccc2[nH]1)c1ccc2c(c1)OCCO2	-13.3%	?	?	-21.8%	?
O=C(Nc1ccc(N2CCN(C(=O)c3ccccc3)CC2)cc1)c1cc([N+](=O)[O-])ccc1N1CCOCC1	-18.5%	0.631µM*	?	i	5.9%
